# Measurements reported in the supplement of paper PMC4466140.
# Target: ScBbc1
# Experiment: SPOT peptide array binding signal intensity (averaged, normalized) (arbitrary units (background-subtracted, floor 0; scale differs between SH3 domains)); higher = stronger binding of the SH3 domain to the peptide
# In short: (§1)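 Detection of bound protein relied on anti-GST antibody, an HRP anti-mouse secondary and luminol, with imaging and quantification in Genespotter. The bound protein was GST-fused SH3 domains from four yeast species, incubated at 10 μg/ml overnight at 4°C in TBS-based blocking buffer on cellulose membranes carrying synthetic 15-mer peptides with cysteines replaced by serines. Binding signal is normalized, background-subtracted spot intensity averaged over replicates, in arbitrary units that differ between domains.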
row,Binder,SPOT peptide array binding signal intensity
1,LPMNIQPDLPPRKIM,7.5

# Target: ScBem1-D1
# Experiment: as above
# In short: as §1
row,Binder,SPOT peptide array binding signal intensity
1,LPMNIQPDLPPRKIM,1

# Target: ScBzz1-D1
# Experiment: as above
# In short: as §1
row,Binder,SPOT peptide array binding signal intensity
1,LPMNIQPDLPPRKIM,13

# Target: ScBzz1-D2
# Experiment: as above
# In short: as §1
row,Binder,SPOT peptide array binding signal intensity
1,LPMNIQPDLPPRKIM,10.5

# Target: ScCyk3
# Experiment: as above
# In short: as §1
row,Binder,SPOT peptide array binding signal intensity
1,LPMNIQPDLPPRKIM,9

# Target: ScFus1
# Experiment: as above
# In short: as §1
row,Binder,SPOT peptide array binding signal intensity
1,LPMNIQPDLPPRKIM,510

# Target: ScHof1
# Experiment: as above
# In short: as §1
row,Binder,SPOT peptide array binding signal intensity
1,LPMNIQPDLPPRKIM,≤ 0

# Target: ScHse1
# Experiment: as above
# In short: as §1
row,Binder,SPOT peptide array binding signal intensity
1,LPMNIQPDLPPRKIM,92

# Target: ScLsb1
# Experiment: as above
# In short: as §1
row,Binder,SPOT peptide array binding signal intensity
1,LPMNIQPDLPPRKIM,362

# Target: ScLsb2
# Experiment: as above
# In short: as §1
row,Binder,SPOT peptide array binding signal intensity
1,LPMNIQPDLPPRKIM,218

# Target: ScLsb3
# Experiment: as above
# In short: as §1
row,Binder,SPOT peptide array binding signal intensity
1,LPMNIQPDLPPRKIM,5190

# Target: ScLsb4
# Experiment: as above
# In short: as §1
row,Binder,SPOT peptide array binding signal intensity
1,LPMNIQPDLPPRKIM,3270

# Target: ScMyo3
# Experiment: as above
# In short: as §1
row,Binder,SPOT peptide array binding signal intensity
1,LPMNIQPDLPPRKIM,14

# Target: ScMyo5
# Experiment: as above
# In short: as §1
row,Binder,SPOT peptide array binding signal intensity
1,LPMNIQPDLPPRKIM,0.75

# Target: ScNbp2
# Experiment: as above
# In short: as §1
row,Binder,SPOT peptide array binding signal intensity
1,LPMNIQPDLPPRKIM,348

# Target: ScPex13
# Experiment: as above
# In short: as §1
row,Binder,SPOT peptide array binding signal intensity
1,LPMNIQPDLPPRKIM,234

# Target: ScRvs167
# Experiment: as above
# In short: as §1
row,Binder,SPOT peptide array binding signal intensity
1,LPMNIQPDLPPRKIM,2170

# Target: ScSho1
# Experiment: as above
# In short: as §1
row,Binder,SPOT peptide array binding signal intensity
1,LPMNIQPDLPPRKIM,682

# Target: ScSla1-D1-D2
# Experiment: as above
# In short: as §1
row,Binder,SPOT peptide array binding signal intensity
1,LPMNIQPDLPPRKIM,192

# Target: ScSla1-D3
# Experiment: as above
# In short: as §1
row,Binder,SPOT peptide array binding signal intensity
1,LPMNIQPDLPPRKIM,212

# Target: SpAbp1-D1
# Experiment: as above
# In short: as §1
row,Binder,SPOT peptide array binding signal intensity
1,LPMNIQPDLPPRKIM,48

# Target: SpBbc1
# Experiment: as above
# In short: as §1
row,Binder,SPOT peptide array binding signal intensity
1,LPMNIQPDLPPRKIM,≤ 0

# Target: SpBzz1-D1
# Experiment: as above
# In short: as §1
row,Binder,SPOT peptide array binding signal intensity
1,LPMNIQPDLPPRKIM,362

# Target: SpBzz1-D2
# Experiment: as above
# In short: as §1
row,Binder,SPOT peptide array binding signal intensity
1,LPMNIQPDLPPRKIM,5.5

# Target: SpCyk3
# Experiment: as above
# In short: as §1
row,Binder,SPOT peptide array binding signal intensity
1,LPMNIQPDLPPRKIM,9.5

# Target: SpHof1
# Experiment: as above
# In short: as §1
row,Binder,SPOT peptide array binding signal intensity
1,LPMNIQPDLPPRKIM,21.5

# Target: SpHof1-2
# Experiment: as above
# In short: as §1
row,Binder,SPOT peptide array binding signal intensity
1,LPMNIQPDLPPRKIM,18.2

# Target: SpHof1-3
# Experiment: as above
# In short: as §1
row,Binder,SPOT peptide array binding signal intensity
1,LPMNIQPDLPPRKIM,11

# Target: SpHse1
# Experiment: as above
# In short: as §1
row,Binder,SPOT peptide array binding signal intensity
1,LPMNIQPDLPPRKIM,174

# Target: SpLsb1
# Experiment: as above
# In short: as §1
row,Binder,SPOT peptide array binding signal intensity
1,LPMNIQPDLPPRKIM,160

# Target: SpLsb4
# Experiment: as above
# In short: as §1
row,Binder,SPOT peptide array binding signal intensity
1,LPMNIQPDLPPRKIM,4630

# Target: SpMyo1
# Experiment: as above
# In short: as §1
row,Binder,SPOT peptide array binding signal intensity
1,LPMNIQPDLPPRKIM,75

# Target: SpNbp2
# Experiment: as above
# In short: as §1
row,Binder,SPOT peptide array binding signal intensity
1,LPMNIQPDLPPRKIM,59

# Target: SpPex13
# Experiment: as above
# In short: as §1
row,Binder,SPOT peptide array binding signal intensity
1,LPMNIQPDLPPRKIM,42.5

# Target: SpRvs167
# Experiment: as above
# In short: as §1
row,Binder,SPOT peptide array binding signal intensity
1,LPMNIQPDLPPRKIM,2340

# Target: SpSla1-D1-D2
# Experiment: as above
# In short: as §1
row,Binder,SPOT peptide array binding signal intensity
1,LPMNIQPDLPPRKIM,2.5

# Target: SpSla1-D3
# Experiment: as above
# In short: as §1
row,Binder,SPOT peptide array binding signal intensity
1,LPMNIQPDLPPRKIM,148
